# According to PubChem BioAssay (NCATS):
# Records with an inconclusive call do not appear. Calls of active or inactive are those of the source. Calls come from the whole dose curve.
# Target: Retinoic acid receptor RXR-alpha (Homo sapiens) (UniProt P19793)
# Test: qHTS assay for small molecule agonists of retinoid X receptor alpha signaling (AID 588544)
# Conditions: HEK293T RXRa-UAS-bla, beta-lactamase reporter, 18 h; series mostly up to 76.7 µM
# Description: NIH Chemical Genomics Center [NCGC] U.S. Environmental Protection Agency [EPA] National Institutes of Environmental Health Sciences [NIEHS] National Toxicology Program [NTP] NCGC Assay Overview The Retinoid X receptor (RXR), a nuclear hormone receptor is expressed in liver, spleen, placenta, epidermis, central nervous system. These receptors are able to form homo and heterodimers with other nuclear receptors and due to this heterodimerizing ability, RXR functions as master regulators producing diverse physiological effects. Three subtypes of RXR exist; alpha, beta and gamma. Retinoid X receptor alpha (RXR-alpha) has potential roles in metabolic signaling pathways, skin alopecia, dermal cysts, cardiac development, insulin sensitization etc. Therefore screening environmental chemicals on RXR-alpha signaling can be used for the studies focused on such therapeutic applications.
# NCGC Assay Protocol Summary Using a beta-lactamase reporter-gene under control of Retinoid X receptor--alpha (RXR-alpha) response element, a cell-based assay [GeneBLAzer (RXR-alpha -UAS-bla assay developed by Invitrogen] was used to measure RXR-alpha ligands signaling. GeneBLAzer RXR-alpha -UAS-bla HEK293T cells were used with assay medium containing 2% charcoal-stripped FBS. The assay was performed in clear bottom black Greiner 1536-well plates. 9-cis-retinoic acid was used in the screen as the positive control. Library compounds were measured for their ability to stimulate the reporter gene activity. Compounds were screened in a titration series in 1536-well format. The fluorescence intensity (405 nm excitation, 460/530 nm emission) was measured using an EnVision plate reader. Data was normalized relative to 9-cis-retinoic acid control (500 nM, 100%), and DMSO only wells (basal, 0%). Concentration-response titration points for each compound were fitted to the Hill equation yielding concentrations of half-maximal stimulation (EC50) and maximal response (efficacy) values. qHTS protocol for RXR-alpha beta-lactamase assay in agonist mode [Step] [Parameter] [Value] [Description] 1. Reagent; 6 uL; 2500 cells/well 2. Incubation; 37 C for 4 hrs 3. Compounds; 23 nL; 0.59 nM to 92 uM 4. Controls (9-cis-retinoic acid); 23 nL, - One column with dose response, start 38 uM, 1:3 dilutions in duplicates - Final concentrations of 500 nM and 50 nM in two columns 5. Incubation; 37 C for 18 hrs 6. Detection reagent; 1 uL of CCF4-dye 7. Incubation; RT for 2 hrs 8. Detection; Fluorescence; Envision plate reader
# Chain of Retinoic acid receptor RXR-alpha (Homo sapiens) (P19793 whole entry, looked up): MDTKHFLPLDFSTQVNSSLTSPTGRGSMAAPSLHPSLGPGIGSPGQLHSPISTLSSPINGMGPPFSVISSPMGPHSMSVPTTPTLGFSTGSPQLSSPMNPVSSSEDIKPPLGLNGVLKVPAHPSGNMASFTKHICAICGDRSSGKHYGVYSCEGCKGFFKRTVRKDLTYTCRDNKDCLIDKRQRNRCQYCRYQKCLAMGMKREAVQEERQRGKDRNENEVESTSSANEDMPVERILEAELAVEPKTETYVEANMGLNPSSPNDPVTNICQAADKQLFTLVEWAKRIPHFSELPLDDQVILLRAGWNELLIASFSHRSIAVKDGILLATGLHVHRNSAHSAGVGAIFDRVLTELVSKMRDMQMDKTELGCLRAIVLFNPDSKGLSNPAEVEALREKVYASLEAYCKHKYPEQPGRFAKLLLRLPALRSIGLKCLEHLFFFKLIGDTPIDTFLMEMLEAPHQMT
row,SMILES,outcome
1,Cc1ccc(S(=O)(=O)Oc2ccc(N=Nc3ccc(-c4ccc(N=Nc5c(O)ccc6cc(S(=O)(=O)O)cc(S(=O)(=O)O)c56)c(C)c4)cc3C)cc2)cc1,inactive
2,Cc1cc(Nc2ccc(O)cc2)ccc1N,inactive
3,c1ccc2c(c1)ccc1cc3c(ccc4ccccc43)cc12,inactive
4,ClC1=C(Cl)C(Cl)(Cl)C(Cl)=C1Cl,inactive
5,CN1[C@H]2CC(OC(=O)[C@H](CO)c3ccccc3)C[C@H]1[C@H]1O[C@H]12 (some centres not stated),inactive
6,O=C(/C=C/c1ccc(O)c(O)c1)OC1C[C@](O)(C(=O)O)C[C@@H](O)[C@H]1O (some centres not stated),inactive
7,CC1CCC(C(C)C)C(O)C1 (configuration not stated),inactive
8,C=C(C)c1ccccc1,inactive
9,O=C=Nc1ccc(Cc2ccc(N=C=O)cc2)cc1,inactive
10,CCCCCC/C(C=O)=C\c1ccccc1,inactive
11,Cc1cccc(O)c1C,inactive
12,O=Cc1ccc(Cl)c(Cl)c1,inactive
